Screening results from PubChem.
Pf growth 48h = inhibits P. falciparum growth in the first generation, 48 h. actives 5.9% (n = 310,000). P. falciparum luciferase growth in erythrocytes, 48 h. Potency, µM (series often up to 28.7 µM), for inactives: at the highest dose activity change, negative = inhibition, actives largely listed as inhibitors. AID 504832; note: potency is the fitted concentration of half-maximal effect; % is set by controls: 0 for no effect and ±100 for the full control effect
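Read-out is firefly luciferase luminescence from an integrated reporter in P. falciparum, so falling signal marks reduced parasite growth. Infected erythrocytes were at 2% hematocrit and 0.1% parasitemia (final) in Albumax-supplemented RPMI 1640.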
CHX counter = affects cycloheximide protein synthesis inhibition readout, counter-screen; cell reporter, cycloheximide protein synthesis inhibition counterscreen; max response, %; actives 12% (n = 300,000); AID 2314; in the data active = max response mostly above about 13%, no sharp cut-off; inactive = mostly below about 14%; note: read at 38.3 µM for the half of the compounds with a filed dose; 0% is about no effect
Pf growth 96h = P. falciparum growth inhibition at 96 hours; AID 504834; Potency, µM (series often up to 28.7 µM), for inactives: top-dose activity change, negative = inhibition, usual class: inhibitors; actives 6.9% (n = 320,000); P. falciparum luciferase reporter growth, 96 h; note: potency is the fitted concentration of half-maximal effect; % is set by controls: 0 for no effect and ±100 for the full control effect
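P. falciparum expressing integrated firefly luciferase grown in erythrocytes (2% hematocrit, 0.05% parasitemia final) with compounds for 96 hours at 37 C, 5% CO2. Growth inhibition read as loss of luminescence after adding luciferase detection reagent.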
AMA1 RON2 block = inhibitors of Plasmodium falciparum AMA1-RON2 interaction; AlphaScreen AMA1-biotinylated RON2 peptide binding; Potency, µM (titrated, usually from 58.2 µM), for the others: at the highest dose activity change, negative = inhibition, most hits filed as inhibitors; actives 0.2% (n = 360,000); AID 720542;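 note: potency is the fitted concentration of half-maximal effect; 0% = vehicle wells and -100% = peptide control; nearly all actives have a fitted effect of over 45% in size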
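AMA1 (3D7) with his tag at 25 nM final met compounds first, then biotinylated RON2 peptide at 25 nM; detection used donor plus acceptor beads, 10 µg/mL apiece, read by AlphaScreen after 30 min at room temperature.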
HCV inhibitor = blocks hepatitis C virus | AID 651820 | actives 3.4% (n = 340,000) | Huh7.5.1 HCVcc-Cre infection, luciferase reporter, 44 h | Potency, µM (highest dose often 41.8 µM), inactives show at the top dose activity change, negative = inhibition, actives largely listed as inhibitors; note: potency is the fitted concentration of half-maximal effect; % is set by controls: 0 for no effect and ±100 for the full control effect
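Antiviral activity was scored by luciferase reporter output from cells infected with HCVcc-Cre (~0.5 moi) in presence of compound, 44 h infection period, cells seeded 1,000/well 4 h prior.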
Shiga inhibitor = blocks Shiga toxin action in Vero cells; AID 2315; Vero cells, Shiga toxin protein synthesis inhibition reporter; actives 9.2% (n = 290,000); inhibition, % at 38.7 µM; in the data active = inhibition mostly above about 28%, no sharp cut-off; inactive = mostly below about 43%; note: 0% is about no effect
Numbers without * were called inactive; i = inactive; ? = inconclusive; . = no result shown; [ ] = remark or other dose. A selection: hits, their analogues and other compounds. The true share with any hit is near 21%. Unless noted, calls come from the whole dose curve; as a rule, active = well fitted curve in the direction sought with a large enough effect; inconclusive = small, poorly fitted or top-dose-only effect, or another doubt; inactive = no such curve, though single readings can be large; an effect the other way counts as inactive or inconclusive.

SMILES	Pf growth 48h	CHX counter	Pf growth 96h	AMA1 RON2 block	HCV inhibitor	Shiga inhibitor
COc1cc(/C=C2/C(=O)NN(c3cccc(C)c3)C2=O)ccc1OC(=O)c1ccco1	12%	3	4.1µM*	-17%	23%	12
O=C(/C=C/c1cccs1)Nc1ccc(Br)cn1	274%	43*	328%	-5%	8%	60*
O=C(OCC(=O)N1CCOCC1)c1ccccc1O	71%	29*	87%	-7%	5%	72*
O=C(NCc1ccccc1)c1ccc2c(c1)OCCO2	57%	23*	36%	4%	20%	26
O=c1oc(-c2ccccc2)nc2sc3c(c12)CCCC3	.	41*	10%	8%	-4%	124*
COCCNC(=O)C1(C)CCCN(C(=O)c2c(F)ccc(C)c2F)C1 (centres undefined)	.	.	.	-4%	.	.
COc1ccc(C(=O)Oc2ccc(/C=N/Nc3ccc(Cl)c(C(=O)O)c3)cc2OC)cc1	104%	21*	198%	-16%	18%	93*
CCCOc1ccc(C(=O)NC(=S)N2CCN(c3cc4c(cc3F)c(=O)c(C(=O)O)cn4CC)CC2)cc1	15µM*	0	7%	63%	20%	-5
O=S(=O)(c1cc(F)ccc1F)N1CCN(c2ccccn2)CC1	5%	3	-6%	-2%	6%	-8
CCOc1ccc2nc(NC(=O)CSc3nc4ccccc4c(=O)n3Cc3ccco3)sc2c1	?	0	1.3µM*	3%	?	-1
CC1(C)CC(=O)c2cc(N=C/C(C(=O)c3ccccc3)=C(\O)c3ccccc3)c(=O)oc2C1	8%	43*	34%	53%	1%	185*
O=C(c1ccc(Cl)c([N+](=O)[O-])c1)N1CCN(Cc2ccc3c(c2)OCO3)CC1	7%	-2	-26%	-4%	?	-5
CC1CCc2c(sc3nc(SCC(=O)NCc4ccco4)nc(N)c23)C1 (centres undefined)	28%	17*	3%[5.75 µM]	-10%	?	42
COc1ccc(CC(=O)Nc2ccccc2C(=O)NCCc2ccccc2)cc1	?	30*	12µM*	-2%	?	48*
Cc1ccc(/C=N/NC(=O)c2cc(C)oc2C)o1	8%	15*	-7%	-5%	4%	21
COc1cccc(CC(NC(C)=O)C(=O)NC2CCN(C(=O)c3ccc(Cl)cc3)CC2)c1OC (centres undefined)	-12%	-5	45%	18%	8%	-3
O=C1CC(N2CCN(S(=O)(=O)c3ccccc3F)CC2)C(=O)N1c1ccccc1Cl (centres undefined)	?	.	8%	-1%	12%	.
COc1ccc(CCNC(=S)Nc2ccc(OC)cc2)cc1	-19%	5	-21%	2%	-13%	11
COC(=O)COc1ccc(S(=O)(=O)N2CCCCC2)cc1[N+](=O)[O-]	4%	-5	-2%	0%	1%	-1
COc1ccc(C(C(=O)NC2CCCCC2)N(C(=O)c2cccs2)c2ccc3c(c2)OCO3)cc1 (centres undefined)	?	-3	?	4%	-21%	-11
Cc1csc(=O)n1CC(=O)OC(C)C(=O)Nc1ccc(N(C)C)cc1 (centres undefined)	.	.	.	?	3%	.
O=C(/C=C/Nc1ccc(Br)cn1)c1cccc(OC(F)F)c1	264%	.	274%	7%	?	.
COc1ccc(C(=O)Nc2ccc(N3CCN(C(=O)c4ccccc4C)CC3)cc2)cc1	?	-2	?	-2%	11µM*	-4
COc1cccc(CNc2ccc([N+](=O)[O-])cc2C)c1	?	2	17%	?	-17%	-2
Cc1cc(S(=O)(=O)NCc2ccc(N3CCN(C)CC3)cc2)c(C)s1	?	2	41%	2%	9%	50
SMILES	Pf growth 48h	CHX counter	Pf growth 96h	AMA1 RON2 block	HCV inhibitor	Shiga inhibitor
c1ccc(OCc2nn3c(-c4ccncc4)nnc3s2)cc1	32%	10	?	0%	11%	-11
Cc1nn(-c2ccccc2)c(Cl)c1C(=O)NC1CCCCC1	-20%	15*	93%	-17%	0%	8
COc1cccc(-c2nn3c(-c4ccccn4)nnc3s2)c1	.	15*	59%	-6%	-13%	42
CCOc1cc(CN2CCN(C(=O)c3cccc4ccccc34)CC2)ccc1OC	8.3µM*	1	?	?	?	-13
COc1cccc(CNC(=O)CC2C(=O)NCCN2Cc2ccoc2)c1OC (centres undefined)	?	-2	12µM*	31%	-1%	-12
Cc1nnc2sc(SCC(=O)N3CCC(C)CC3)nn2c1=O	?	0	3.7µM*	0%	11%	-13
Cc1nn(-c2ccccn2)c2c1C(=O)CC(C)(C)C2Br (centres undefined)	15µM*	2	?	3%	-25%	4
Oc1ccc(-c2cn3c(n2)SCC3)cc1O	.	11	?	?	-5%	21
O=C(c1ccc(N2CCC3(CC2)OCCO3)c([N+](=O)[O-])c1)N1CCOCC1	41%	21*	0%	4%	8%	69*
CC(=O)Nc1ccc(NC(=O)C(C)OC(=O)CC23CC4CC(CC(Br)(C4)C2)C3)cc1 (centres undefined)	.	.	.	-1%	11%	.
CC(c1ccccc1)C(CC(=O)O)C(=O)Nc1ccc(Cl)c(Cl)c1 (centres undefined)	-15%	-2	?	5%	5%	.
O=C(Nc1ccncc1NC(=O)c1cccc([N+](=O)[O-])c1)c1cccc([N+](=O)[O-])c1	?	3	2.3µM*	-7%	?	22
O=C1OC(c2ccc(F)cc2)=C/C1=C\c1ccc(O)cc1	60%	14*	-7%	-2%	-9%	40
Cc1nc(NC(=O)C23CC4CC(CC(C4)C2)C3)sc1Cc1ccc2c(c1)OCO2	?	25*	1.7µM*	?	?	67*
COc1cccc(CCc2nnc(N)s2)c1	59%	-4	-3%	-2%	13%	.
CSc1nc(N2CCOCC2)c2ccccc2n1	?	0	-13%	-12%	10µM*	-2
CCOC(=O)c1ccc(N2C(=O)[C@@H](c3ccccc3)[C@H]2c2ccccc2)cc1	10µM*	.	?	-5%	-6%	.
Cc1noc(C)c1S(=O)(=O)Nc1ccc(C(=O)Nc2ccc(OC(F)(F)F)cc2)cc1	-20%	-11	?	19%	14µM*	-5
O=C(NCc1nnc(SCC(=O)N2CCCCC2)o1)c1c(F)cccc1Cl	10%	-3	6%	3%	3%	-3
COc1ccc(S(=O)(=O)NCc2cc(=O)n(C)c(=O)n2C)cc1C	15%	-4	15%	-4%	20%	9
CC1(C)S[C@@H]2[C@H](NC(=O)COc3ccccc3)C(=O)N2[C@H]1C(=O)O	7%	9	-16%	.	.	-2
COc1ccccc1C(=O)Nn1cnc2ccccc2c1=O	74%	24*	-9%	5%	-11%	49*
COc1ccc(S(=O)(=O)N2CCCCC2)cc1C(=O)N1CCCC1	-7%	-5	2.3µM*	6%	-15%	13
